Source: PubChem BioAssay (National Center for Advancing Translational Sciences (NCATS))
TDP1 cell noCPT = qHTS for Inhibitors of human tyrosyl-DNA phosphodiesterase 1 (TDP1): qHTS in cells in absence of CPT; DT40 Tdp1-/- hTDP1 cells, no CPT, ATP luminescence, 48 h; Potency, µM (doses to about 46.2 µM), for the others: at the highest dose activity change, negative = growth inhibition, hits mostly inhibitors; hit rate 15% among 420,000; AID 686978, 2013; further: potency means the concentration at half of the fitted maximal effect; nearly all actives have a fitted effect of over 55% in size
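Readout: luminescence from CellTiter-Glo after 30 min in the dark at RT. Cells: DT40 Tdp1-/- with stable hTDP1, 400/well. Exposure: compounds alone, ≥48 hr, 37 °C.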
TDP1 cell CPT = growth inhibition of DT40 Tdp1-/-;hTDP1 cells with camptothecin (screen for TDP1 inhibitors); chicken DT40 Tdp1-/-;hTDP1 cells + 20 nM CPT, ATP luminescence, 48 h; Potency, µM (highest dose often 46.2 µM), for the others: at the highest dose activity change, negative = growth inhibition, most hits filed as inhibitors; hit rate 12% among 420,000; AID 686979; further: potency means the concentration at half of the fitted maximal effect; nearly all actives have a fitted effect of over 55% in size
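Chicken DT40 Tdp1-/- cells stably complemented with human TDP1 were seeded at 400 cells/well in medium containing 20 nM camptothecin, exposed to pin-transferred compounds, and grown at 37 °C for at least 48 hr. Viability was read as ATP luminescence.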
IL1B secr inh = inflammasome signaling inhibition, IL-1 beta readout; THP-1 LPS/ATP IL-1B secretion, AlphaLISA, 16 h; stronger effect = lower value; activity change, % at 57.5 µM; hit rate 4.7% among 360,000; AID 743279; in the data active means activity change below about -50%; inconclusive means mostly about -30% to -49%
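Secreted IL-1B measured by AlphaLISA bead assay after 16 h compound exposure of THP-1 cells; compounds (final up to 57.5 uM) added 1 h before LPS (250 ng/mL) and ATP (1.25 mM) stimulation; lower signal means less secretion.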
uPA generation = blocks generation of uPA at the cell surface. Potency, µM (top dose mostly 38.3 µM), inactives show top-dose activity change, negative = inhibition, actives largely listed as inhibitors. hit rate 0.31% among 330,000. cell surface uPA generation assay, qHTS. AID 540303; active means well fitted inhibition curve with a large enough effect; inconclusive means small, poorly fitted or top-dose-only effect; inactive means no such curve, though single readings can be large or run the other way; tested in mouse RAW 264.7 cells; further: potency means the concentration at half of the fitted maximal effect; nearly all actives have a fitted effect of over 55% in size
HT1080-NT tox = kills 2HG-producing HT-1080-NT fibrosarcoma cells. hit rate 1.6% among 360,000. Potency, µM (titrated, usually from 46.1 µM), for inactives: top-dose activity, negative = less viability, usual class: cytotoxic. HT-1080-NT fibrosarcoma viability, CellTiter-Glo ATP luminescence, 48 h. AID 686970;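 further: NT is the 2HG producing partner of a matched IDH1 knockdown line; potency means the concentration at half of the fitted maximal effect; 0% = DMSO-treated cells and -100% = media-only wells without cells; nearly all actives have a fitted effect of over 55% in size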
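Compounds were tested in concentration-response format on HT-1080-NT cells for 48 hours at 37 degrees C. Cell viability came from CellTiter-Glo luminescence; curves were classified by r2, response magnitude and activity.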
HT1080 IDH1KD tx = HT-1080 IDH1 knockdown cell toxicity (counter line); HT-1080 IDH1 knockdown viability, ATP luminescence, 48 h; Potency, µM (top dose mostly 46.1 µM), for the others: at the highest dose activity, negative = toxicity, actives largely listed as cytotoxic; hit rate 2% among 360,000;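 further: potency means the concentration at half of the fitted maximal effect; 0% = DMSO wells and -100% = cell-free medium wells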
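HT-1080-IDH1KD cells (IDH1 knocked down), 750/well in RPMI with 5% FBS, treated with compound 48 h at 37 degrees C. Viability by CellTiter-Glo luminescence, normalised to DMSO and no-cell wells; concentration-response curves classed.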
* = called active by the depositor; u = inconclusive; x = not tested or not shown; [ ] = dose if it differs, or a comment. Sampled rows, rich in hits. Any-hit rate of the full collection: about 19%. Unless noted, the call rests on the fitted dose curve; in most records, active means well fitted curve in the direction sought with a large enough effect; inconclusive means small, poorly fitted or top-dose-only effect, or another doubt; inactive means no such curve, though single readings can be large; an effect the other way counts as inactive or inconclusive. Unless noted, on the % scale 0 is the no-effect control and ±100 the full control effect.

SMILES	TDP1 cell noCPT	TDP1 cell CPT	IL1B secr inh	uPA generation	HT1080-NT tox	HT1080 IDH1KD tx
COC(=O)c1cc(-c2ccccc2)n(CCN)c1C	-17%	-9%	-14	-16%	0%	-1%
Cc1nc2cc(F)ccc2n1C1CCN(S(=O)(=O)c2ccccc2)CC1	u	u	-16	0%	-12%	-15%
CC(C)OC(=O)c1ccc(NCc2cc(O)ccc2O)cc1	2.3µM*	1.2µM*	-101*	0%	21µM*	18µM*
Cc1nc2c(OCc3ccccc3)cccn2c1N(C)C(=O)C1CCCCC1	u	u	-21	x	0%	-9%
Clc1ccccc1CNc1nc2ccccc2c2nc(-c3ccccc3)nn12	-8%	-10%	x	x	x	x
Cc1ccccc1NC(=O)Nc1nc(CN(C)C)cs1	3%	0%	-2	x	-2%	4%
Cc1cc(C)c2c(=O)n(CC(=O)NC3CCCC3)sc2n1	4.1µM*	2.9µM*	-2	4%	17%	16%
COc1ccc(N2CCN(S(=O)(=O)CCNC(=O)C3CC3)CC2)cc1	-4%	-3%	-15	3%	11%	6%
CC(C)(C)OC(=O)N1CCN(c2nc(-c3cccs3)nc3ccccc23)CC1	8.9µM*	13µM*	x	x	2%	1%
CCOc1cc(/C=N/NC(=O)c2cc(-c3cccnc3)nc3ccccc23)ccc1O	6.5µM*	-29%	21	3%	-7%	-2%
CC(C)[C@H](NS(=O)(=O)c1ccc(Cl)cc1)C(=O)OCC(=O)NCCN1C(=O)CSC1=O	-15%	-2%	0	2%	2%	2%
CN(c1ccccc1)S(=O)(=O)c1cccc(NC(=O)COc2ccccc2)c1	u	u	8	-7%	0%	3%
O=C(c1ccco1)N1CCN(CCCCOc2cccc3ccccc23)CC1	u	18µM*	0	3%	-7%	-10%
CC(=O)N/N=C\c1ccccc1OC/C=C/c1ccccc1	u	16µM*	0	-3%	4%	12%
CC(C)CC[n+]1ccccc1/C=C/c1ccc(N(C)C)cc1	0.026µM*	0.018µM*	-95*	-19%	u	23µM*
CCCn1c(N)c(C(=O)CN(C)CC(=O)Nc2cc(C)ccc2C)c(=O)[nH]c1=O	13µM*	13µM*	11	0%	1%	0%
Cc1ncc(C[n+]2csc(CCOP(=O)(O)OP(=O)(O)O)c2C)c(N)n1	7%	-8%	x	x	x	x
CCOC(=O)c1ccccc1NC(=O)c1nn(C)c2c1COc1ccccc1-2	-27%	-3%	x	x	x	x
O=C(Cc1ccc(Br)cc1)Nc1nc2ccccc2[nH]1	2.3µM*	6.5µM*	18	-2%	-5%	7%
CCCCc1c(C)nc2ccc(C)cc2c1SCCC(=O)O	9.2µM*	u	2	-6%	-8%	-14%
c1ccc(C(=C2CCCO2)c2ccccc2)cc1	-6%	-7%	11	3%	9%	0%
CC(CN1CCN(C)CC1)OC(=O)c1ccc(Cl)cc1 (stereo not drawn)	-5%	-7%	-84*	-2%	-13%	-22%
O=C(N/N=C/c1ccccc1[N+](=O)[O-])c1cccs1	-14%	8%	1	-6%	8%	3%
Cc1cc(C)cc(NC(=O)Cn2nnc(C(=O)NCc3ccc4c(c3)OCO4)c2N)c1	0%	-4%	64	4%	18µM*	u
Cc1cc(-c2nnc3n2N=C(c2ccc(F)cc2)CS3)n[nH]1	-24%	3%	28	-2%	8%	3%
SMILES	TDP1 cell noCPT	TDP1 cell CPT	IL1B secr inh	uPA generation	HT1080-NT tox	HT1080 IDH1KD tx
O=C(c1ccco1)N1CCc2[nH]nc(-c3ccccc3)c2C1	-10%	16%	-15	5%	-2%	0%
COc1ccc(NC(=S)/N=C(\N)Nc2nc(C)c3ccccc3n2)cc1	u	u	-7	-4%	-1%	u
Cc1ccc(CNC(=O)C(=O)NCC(c2ccco2)S(=O)(=O)c2ccc(C)cc2)cc1 (stereo not drawn)	-8%	-7%	x	x	x	x
C=CCc1ccc(OCCN2CCc3ccccc3C2)c(OC)c1	16µM*	u	-2	-4%	-10%	-13%
Cc1ccccc1OCc1nnc(SCc2cc(=O)c3cc(F)ccc3[nH]2)n1C	12µM*	13µM*	x	x	x	x
CCN(CC)S(=O)(=O)c1cc(NC(=O)c2cc(-c3ccccn3)nc3ccccc23)ccc1C	15µM*	23µM*	-20	-19%	u	-1%
CCN(CC)S(=O)(=O)c1ccc2c(c1)c(=O)c(C(=O)NCc1ccco1)cn2C	u	u	-8	-1%	-21%	-1%
Nc1c(C(=O)NCc2ccccc2)nnn1Cc1cccc(Br)c1	5.8µM*	4.6µM*	x	x	x	x
COc1ccc(N2CC(C(=O)N3CCC4(CC3)CC(=O)c3ccccc3O4)CC2=O)cc1 (stereo not drawn)	u	u	9	-2%	u	-1%
C[C@@H]1CN([C@@H](C)CO)C(=O)c2cc(Br)cnc2O[C@H]1CN(C)C(=O)C1CC1	-16%	5%	-5	x	3%	11%
C[C@H](CO)N1C[C@H](C)[C@@H](CN(C)C(=O)Nc2ccc(F)cc2)Oc2ncc(-c3ccc(F)cc3)cc2C1=O	u	u	-14	x	9%	7%
Cc1cc(C)n(-c2nnc(C)n2/N=C/c2ccco2)n1	-2%	-9%	-8	-2%	-3%	3%
C/C(=C\c1ccco1)CN1CCOc2ccc(CN3CCC(Oc4cccnc4)CC3)cc2C1	-33%	2%[9.04 µM]	x	x	x	x
O=c1cc(CCl)nc2sc3ccccc3n12	u	u	-59*	1%	16µM*	u
COc1ccc2ccccc2c1CN1CCc2nnc(CNC(=O)c3cccc(F)c3)n2CC1	-24%	12%	x	x	x	x
